# Data reported in PubChem BioAssay (NCATS).
# Results filed as inconclusive are left out. A call without a number means that no potency is given here. Unmarked numbers belong to inactive results. Calls of active or inactive are those of the source. The call rests on the fitted dose curve; in most records, active means well fitted curve in the direction sought with a large enough effect; inconclusive means small, poorly fitted or top-dose-only effect, or another doubt; inactive means no such curve, though single readings can be large; an effect the other way counts as inactive or inconclusive.
# What was measured:
# [1] = target: ATP-dependent 6-phosphofructokinase (Trypanosoma brucei brucei) (UniProt O15648); test: qHTS Assay to Find Inhibitors of T. brucei phosphofructokinase: hit validation (AID 492961);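 further: luminescence reports ADP formed as PFK phosphorylates fructose-6-phosphate with ATP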
# Summary of the method: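 PFK 1.25 nM, F6P 0.5 mM, ATP 0.1 mM, MgCl2 5 mM, 0.1 M TEA pH 8.0, Tween20 0.01%, BSA 0.1%; 45 min RT. ADP-Glo two-step detection, luminescence. qHTS titration; curve fitting with curve-class categorization.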
# [2] = qHTS profiling for inhibitors of Plasmodium falciparum proliferation (AID 504749); further: potency means the concentration at half of the fitted maximal effect; on all read-outs here: nearly all actives have a fitted effect of over 60% in size; settings: P. falciparum in erythrocytes, SYBR Green DNA, 72 h; for activity, negative = inhibition: at 28.7 µM (top of the series)
# Summary of the method: (§1)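 P. falciparum-infected erythrocytes (0.3% parasitemia, 2.5% hematocrit final) were exposed to compounds for 72 h at 37 C in 5% CO2, then lysed with SYBR Green buffer overnight at room temperature; parasite DNA fluorescence was normalized to artemisinin and DMSO controls.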
# 3D7 = test: as above; settings: P. falciparum in erythrocytes, SYBR Green DNA, 72 h; series mostly up to 28.7 µM
# Summary of the method: as §1
# AA1029 = test: as above; settings: P. falciparum in erythrocytes, SYBR Green DNA, 72 h; series mostly up to 28.7 µM
# Summary of the method: as §1
# AS120 = test: as above; settings: P. falciparum in erythrocytes, SYBR Green DNA, 72 h; series mostly up to 28.7 µM
# Summary of the method: as §1
# ATS189 = test: as above; settings: P. falciparum in erythrocytes, SYBR Green DNA, 72 h; series mostly up to 28.7 µM
# Summary of the method: as §1
# CP185 = test: as above; settings: P. falciparum in erythrocytes, SYBR Green DNA, 72 h; series mostly up to 28.7 µM
# Summary of the method: as §1
# CP191 = test: as above; settings: P. falciparum in erythrocytes, SYBR Green DNA, 72 h; series mostly up to 28.7 µM
# Summary of the method: as §1
# CP194 = test: as above; settings: P. falciparum in erythrocytes, SYBR Green DNA, 72 h; series mostly up to 28.7 µM
# Summary of the method: as §1
# CP217 = test: as above; settings: P. falciparum in erythrocytes, SYBR Green DNA, 72 h; series mostly up to 28.7 µM
# Summary of the method: as §1
# CP237 = test: as above; settings: P. falciparum in erythrocytes, SYBR Green DNA, 72 h; series mostly up to 28.7 µM
# Summary of the method: as §1
# CP238 = test: as above; settings: P. falciparum in erythrocytes, SYBR Green DNA, 72 h; series mostly up to 28.7 µM
# Summary of the method: as §1
# CP252 = test: as above; settings: P. falciparum in erythrocytes, SYBR Green DNA, 72 h; series mostly up to 28.7 µM
# Summary of the method: as §1
# CP265 = test: as above; settings: P. falciparum in erythrocytes, SYBR Green DNA, 72 h; series mostly up to 28.7 µM
# Summary of the method: as §1
# CP286 = test: as above; settings: P. falciparum in erythrocytes, SYBR Green DNA, 72 h; series mostly up to 28.7 µM
# Summary of the method: as §1
# DFO2036 = test: as above; settings: P. falciparum in erythrocytes, SYBR Green DNA, 72 h; series mostly up to 28.7 µM
# Summary of the method: as §1
# DIV30 = test: as above; settings: P. falciparum in erythrocytes, SYBR Green DNA, 72 h; series mostly up to 28.7 µM
# Summary of the method: as §1
# Dd2 = test: as above; settings: P. falciparum in erythrocytes, SYBR Green DNA, 72 h; series mostly up to 28.7 µM
# Summary of the method: as §1
# N140 = test: as above; settings: P. falciparum in erythrocytes, SYBR Green DNA, 72 h; series mostly up to 28.7 µM
# Summary of the method: as §1
# P94_40 = test: as above; settings: P. falciparum in erythrocytes, SYBR Green DNA, 72 h; series mostly up to 28.7 µM
# Summary of the method: as §1
# ATP-dependent 6-phosphofructokinase (Trypanosoma brucei brucei), sequence (O15648 whole entry, looked up): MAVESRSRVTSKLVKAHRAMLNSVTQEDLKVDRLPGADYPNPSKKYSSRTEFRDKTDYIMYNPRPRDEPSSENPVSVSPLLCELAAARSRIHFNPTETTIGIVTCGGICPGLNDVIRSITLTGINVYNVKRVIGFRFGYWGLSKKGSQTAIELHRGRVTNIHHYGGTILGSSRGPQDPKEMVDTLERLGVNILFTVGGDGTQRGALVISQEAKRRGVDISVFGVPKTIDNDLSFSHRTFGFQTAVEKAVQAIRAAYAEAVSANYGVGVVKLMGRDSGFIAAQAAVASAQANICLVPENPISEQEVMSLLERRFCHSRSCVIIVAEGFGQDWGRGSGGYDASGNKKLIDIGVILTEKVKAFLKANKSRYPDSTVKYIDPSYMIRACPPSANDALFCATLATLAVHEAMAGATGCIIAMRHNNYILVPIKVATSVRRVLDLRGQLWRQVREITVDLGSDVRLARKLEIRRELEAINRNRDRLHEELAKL
smiles,measurement,setting,value
CC1(C)CC1C(=O)N/C(=C/CCCCSCC(N)C(=O)O)C(=O)O (stereo not given),Potency,[1],inactive
same,"activity, negative = inhibition",[2]; parasite line A,9.99%
same,"activity, negative = inhibition",[2]; parasite line B,-1.88%
same,Potency,3D7,inactive
same,Potency,AA1029,inactive
same,Potency,AS120,inactive
same,Potency,ATS189,inactive
same,Potency,CP185,inactive
same,Potency,CP191,inactive
same,Potency,CP194,inactive
same,Potency,CP217,inactive
same,Potency,CP237,inactive
same,Potency,CP238,inactive
same,Potency,CP252,inactive
same,Potency,CP265,inactive
same,Potency,CP286,inactive
same,Potency,DFO2036,inactive
same,Potency,DIV30,inactive
same,Potency,Dd2,inactive
same,Potency,N140,inactive
same,Potency,P94_40,inactive
NC(=O)c1ncn(C2OC(CO)C(O)C2O)c1N (stereo not given),Potency,[1],inactive
same,"activity, negative = inhibition",[2]; parasite line A,3.47%
same,"activity, negative = inhibition",[2]; parasite line B,6.51%
same,Potency,3D7,inactive
same,Potency,AA1029,inactive
same,Potency,AS120,inactive
same,Potency,ATS189,inactive
same,Potency,CP185,inactive
same,Potency,CP191,inactive
same,Potency,CP194,inactive
same,Potency,CP217,inactive
same,Potency,CP237,inactive
same,Potency,CP238,inactive
same,Potency,CP252,inactive
same,Potency,CP265,inactive
same,Potency,CP286,inactive
same,Potency,DFO2036,inactive
same,Potency,DIV30,inactive
same,Potency,Dd2,inactive
same,Potency,N140,inactive
same,Potency,P94_40,inactive
CNC1C(O)C(OC2C(NC(=O)C(O)CN)CC(N)C(OC3OC(CN)C(O)C(O)C3O)C2O)OCC1(C)O (stereo not given),Potency,[1],inactive
same,"activity, negative = inhibition",[2]; parasite line A,1.08%
same,"activity, negative = inhibition",[2]; parasite line B,-10.1%
same,Potency,3D7,inactive
same,Potency,AA1029,inactive
same,Potency,AS120,inactive
same,Potency,ATS189,inactive
same,Potency,CP185,inactive
same,Potency,CP191,inactive
same,Potency,CP194,inactive
same,Potency,CP217,inactive
same,Potency,CP237,inactive
same,Potency,CP238,inactive
same,Potency,CP252,inactive
same,Potency,CP265,inactive
same,Potency,CP286,inactive
same,Potency,DFO2036,inactive
same,Potency,DIV30,inactive
same,Potency,Dd2,inactive
same,Potency,N140,inactive
same,Potency,P94_40,inactive
COc1cc2c(cc1O)CCN[C@@]21CS[C@H]2c3c(OC(C)=O)c(C)c4c(c3C(COC1=O)N1C2C2c3c(cc(C)c(OC)c3O)CC([C@@H]1O)N2C)OCO4 (stereo not given in full),Potency,[1],inactive
same,Potency,[2]; parasite line A,0.9 nM (active)
same,Potency,[2]; parasite line B,0.9 nM (active)
same,Potency,3D7,0.3 nM (active)
same,Potency,AA1029,0.9 nM (active)
same,Potency,AS120,0.9 nM (active)
same,Potency,ATS189,1 nM (active)
same,Potency,CP185,1.1 nM (active)
same,Potency,CP191,1 nM (active)
same,Potency,CP194,1.3 nM (active)
same,Potency,CP217,3.2 nM (active)
same,Potency,CP237,0.9 nM (active)
same,Potency,CP238,0.9 nM (active)
same,Potency,CP252,2.5 nM (active)
same,Potency,CP265,4.5 nM (active)
same,Potency,CP286,0.3 nM (active)
same,Potency,DFO2036,0.9 nM (active)
same,Potency,DIV30,1.5 nM (active)
same,Potency,Dd2,1 nM (active)
same,Potency,N140,1 nM (active)
same,Potency,P94_40,0.9 nM (active)
CO[C@H]1C[C@@H]2CC[C@@H](C)[C@@](O)(O2)C(=O)C(=O)N2CCCC[C@H]2C(=O)O[C@H]([C@H](C)C[C@@H]2CC[C@@H](O)[C@H](OC)C2)CC(=O)[C@H](C)/C=C(\C)[C@@H](O)[C@@H](OC)C(=O)[C@H](C)C[C@H](C)/C=C/C=C/C=C/1C,Potency,[1],inactive
same,Potency,[2]; parasite line A,3550 nM (active)
same,Potency,[2]; parasite line B,1780 nM (active)
same,Potency,3D7,2820 nM (active)
same,Potency,AA1029,2510 nM (active)
same,Potency,AS120,1780 nM (active)
same,Potency,ATS189,3550 nM (active)
same,Potency,CP185,5620 nM (active)
same,Potency,CP191,2240 nM (active)
same,Potency,CP194,3380 nM (active)
same,Potency,CP217,3160 nM (active)
same,Potency,CP237,5010 nM (active)
same,Potency,CP238,3980 nM (active)
same,Potency,CP252,2820 nM (active)
same,Potency,CP265,3160 nM (active)
same,Potency,CP286,5010 nM (active)
same,Potency,DFO2036,1780 nM (active)
same,Potency,DIV30,1900 nM (active)
same,Potency,Dd2,2820 nM (active)
same,Potency,N140,1580 nM (active)
same,Potency,P94_40,2240 nM (active)
